JMJD2A Tudor – qHTS Assay for Inhibitors of JMJD2A-Tudor Domain. AlphaScreen JMJD2A-Tudor / H3K4me3 peptide binding. Potency, µM (top dose mostly 114 µM), inactives show at the top dose activity change, negative = inhibition, hits mostly inhibitors. Lysine-specific demethylase 4A (Homo sapiens), O75164. 390,000 tested, 4.4% active; further: on the % scale 0 is the no-effect control and ±100 the full control effect; nearly all actives have a fitted effect of over 50% in size
L3MBTL1 inh – qHTS Assay for the Inhibitors of L3MBTL1; Lethal(3)malignant brain tumor-like protein 1 (Homo sapiens), Q9Y468; AlphaScreen L3MBTL1–H3K9me1 peptide binding; Potency, µM (top dose mostly 57.1 µM), without a hit: at the top dose activity, negative = inhibition, most hits filed as inhibitors; 230,000 tested, 0.66% active; further: on the % scale 0 is the no-effect control and ±100 the full control effect; nearly all actives have a fitted effect of over 60% in size
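First, the protein-peptide complex forms for 30 min at room temperature (L3MBTL1 50 nM, biotinylated H3K9me1 peptide 75 nM). Next, compounds are pin-transferred and incubated 30 min. Finally, AlphaScreen beads are added and read after 30 min.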
BAZ2B block – qHTS Assay for Inhibitors of BAZ2B. Bromodomain adjacent to zinc finger domain protein 2B (Homo sapiens), Q9UIF8. AlphaScreen BAZ2B-H3K14Ac peptide displacement. Potency, µM (highest dose often 114 µM), inactives show at the highest dose activity change, negative = inhibition, hits mostly inhibitors. 360,000 tested, 4.4% active. AID 504333, 2011; further: on the % scale 0 is the no-effect control and ±100 the full control effect; nearly all actives have a fitted effect of over 60% in size
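AlphaScreen luminescence quantifies BAZ2B engagement of H3K14Ac peptide; the protein and biotinylated peptide are both at 50 nM final, buffer PBS pH 7.4 with 0.01% Tween-20, all steps at room temperature.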
HP1b binding inh – HTS for Inhibitors of HP1-beta Chromodomain Interactions with Methylated Histone Tails; Chromobox protein homolog 1 (Homo sapiens), P83916; AlphaScreen HP1-beta / biotin-H3K9me3 peptide binding; Potency, µM (highest dose often 114 µM), without a hit: top-dose activity change, negative = inhibition, actives largely listed as inhibitors; 390,000 tested, 0.56% active; AID 540317, 2011; further: nearly all actives have a fitted effect of over 70% in size
Target sequence (P83916 whole entry, looked up): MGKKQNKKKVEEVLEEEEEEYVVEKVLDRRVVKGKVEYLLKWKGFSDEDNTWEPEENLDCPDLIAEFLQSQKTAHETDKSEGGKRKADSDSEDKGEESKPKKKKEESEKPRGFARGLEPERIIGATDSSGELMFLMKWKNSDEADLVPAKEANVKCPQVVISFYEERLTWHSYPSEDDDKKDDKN
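AlphaScreen: HP1-beta (50 nM) preformed 30 min with biotin-H3(1-18)K9me3 peptide (50 nM) in PBS pH 7.4, 0.01% Tween-20. Compound added for 30 min at RT, then streptavidin donor/nickel chelate acceptor beads (10 ug/mL) for 30 min.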
G9a block – qHTS Assay for Inhibitors of Histone Lysine Methyltransferase G9a. Histone-lysine N-methyltransferase EHMT2 (Homo sapiens), Q96KQ7. G9a H3K9 monomethylation, AlphaScreen, 2 h. Potency, µM (doses to about 102 µM), inactives show at the highest dose activity, negative = inhibition, most hits filed as inhibitors. 350,000 tested, 8.8% active. AID 504332, 2011; further: on the % scale 0 is the no-effect control and ±100 the full control effect; nearly all actives have a fitted effect of over 75% in size
Target sequence (Q96KQ7 913-1193 limits assumed): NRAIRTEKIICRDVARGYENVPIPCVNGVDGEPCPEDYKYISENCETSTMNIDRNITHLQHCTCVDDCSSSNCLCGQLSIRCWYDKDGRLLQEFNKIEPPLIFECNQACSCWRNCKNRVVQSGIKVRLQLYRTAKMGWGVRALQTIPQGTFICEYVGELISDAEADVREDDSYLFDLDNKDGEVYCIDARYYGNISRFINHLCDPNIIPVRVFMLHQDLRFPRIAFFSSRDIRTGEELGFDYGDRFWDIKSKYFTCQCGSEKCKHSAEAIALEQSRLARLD
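Readings reflect AlphaScreen signal from monomethyl-H3K9 antibody detection. HMT at 20 nM; substrate b-H3K9 500 nM; cofactor SAM 20 uM; 2 h RT reaction; compounds tested as titrations in qHTS with 15 min preincubation.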
* = called active by the depositor; ? = inconclusive; · = no result given; [ ] = another dose, or the depositor's remark. Only some compounds are listed: those with a hit (about 11% of all), similar ones and a draw of the others. The call rests on the fitted dose curve; in most records, active means well fitted inhibition curve with a large enough effect; inconclusive means small, poorly fitted or top-dose-only effect; inactive means no such curve, though single readings can be large or run the other way. Potency means the concentration at half of the fitted maximal effect.

SMILES	JMJD2A Tudor	L3MBTL1 inh	BAZ2B block	HP1b binding inh	G9a block
CCN(CC)c1ccc(NC(=O)COC(=O)/C=C/c2nc3ccccc3s2)cc1	?	-8%	-26%	-6%	6.3µM*
COc1ccc(NC(=O)c2cccc(N3CCCS3(=O)=O)c2)c(OC)c1	-15%	·	-3%	6%	0%[59 µM]
CC(=O)Oc1cccc(N2C(=O)c3cccc4c([N+](=O)[O-])ccc(c34)C2=O)c1	2%	6%	3%	29%	40µM*
Cc1ccc2c(nc3s/c(=C\c4ccc(-c5ccccc5C(=O)O)o4)c(=O)n32)c1C	?	·	56µM*	-18%	18µM*
Cc1cc(C(=O)C(C)Cl)c(C)n1Cc1ccco1 (stereo unspecified)	50µM*	-30%	?	?	?
COc1cccc(NC(=O)Nc2ccc3nc(N4CCN(C)CC4)cc(C)c3c2)c1	-28%	·	-26%	13%	-43%[59 µM]
O=C(CSc1n[nH]c(=O)[nH]c1=O)c1ccccc1	-26%	6%	?	2%	?
CCC(=O)N1CCc2cc(Br)cc(S(=O)(=O)NCCc3ccc(C)cc3)c21	-12%	·	4%	21%	-3%[59 µM]
COc1ccc(S(=O)(=O)NCCN2CCOCC2)cc1[N+](=O)[O-]	-19%	·	-1%	-9%	50µM*
Cc1occc1C(=O)NNC(=O)c1cccc(F)c1	-14%[11.4 µM]	1%	-6%	25%	5%
CCN1CCCC1CN(Cc1cc2ccc(C)cc2[nH]c1=O)C(=S)Nc1ccc(OC)cc1OC (stereo unspecified)	-26%	-6%	-29%	10%	-14%
Cc1ccc(C)c(NC(=O)Nc2ccc3c(c2)OCO3)c1	-8%	·	-12%	22%	5%[12.7 µM]
c1ccc(-c2cc3n(c2)CCc2ccccc2-3)cc1	?	-2%	-33%	-16%	3.2µM*
COc1ccccc1N1CCN(S(=O)(=O)CCNC(=O)COc2ccc(C(C)C)cc2)CC1	-20%	·	-11%	19%[57 µM]	-14%[59 µM]
C[C@@](N)(C(=O)O)[C@@H]1C[C@@H]1C(=O)O	·	·	·	·	18%[59 µM]
COc1cc(/C=C/C(=O)O)cc(S(=O)(=O)Nc2ccccc2C(=O)NCc2ccco2)c1OC	-16%	-9%	·	26%	·
CCOc1cccc(-c2nnc3sc(-c4ccco4)nn23)c1	-32%	0%	4%	-11%	7.9µM*
O=C(Nc1cccc2nsnc12)c1ccc(-c2cccc(Cl)c2)o1	-13%	-12%	6%[57.1 µM]	28%	25µM*
COc1ccc(C2Nc3ccccc3C(=O)N2Cc2ccccc2)cc1COc1ccc(C)cc1 (stereo unspecified)	-14%	·	·	·	·
Nc1ccc(Br)c2c1C(=O)c1ccccc1C2=O	?	?	10µM*	?	4%[0.0925 µM]
CN1CCN(c2nc3c(c(=O)[nH]c(=O)n3C)n2CCCSc2nnnn2-c2ccccc2)CC1	-9%	1%	-16%	24%	25µM*
COc1ccc(Cc2nnc(NC(=O)C3CCCO3)s2)cc1 (stereo unspecified)	-5%	1%	-37%	27%	?
COc1ccc(OC)c(C(=O)CSc2ncc3c(n2)-c2ccccc2N(Cc2ccccc2C)S3(=O)=O)c1	5%	·	-10%	29%	-4%[59 µM]
COC(=O)c1cccc(-c2ccc(C(c3c(C)[nH][nH]c3=O)c3c(C)[nH][nH]c3=O)o2)c1	56µM*	-16%	40µM*	?	2.2µM*
CSc1ccc(C2c3[nH]c4ccccc4c3CCN2C(=O)CCC2CCCC2)cc1 (stereo unspecified)	?	·	?	-6%[57 µM]	-30%[59 µM]
O=C1NC(=O)/C(=C/c2ccc3c(c2)OC(F)(F)O3)S1	·	·	·	·	55%[59 µM]
CC(=O)Nc1nc2n(n1)C(c1ccccc1)C=C(c1ccccc1)N2 (stereo unspecified)	89µM*	-7%	79µM*	40%	?
COc1cccc(OC)c1C(=O)NC1C(=O)N2C1SC(C)(C)C2C(=O)O (stereo unspecified)	·	·	·	·	-5%[2.33 µM]
Cc1ccc(CNC(=O)CN2c3cccc4cccc(c34)S2(=O)=O)cc1	-22%	-4%	4%	50%	12%[59 µM]

Assay outcomes: PubChem BioAssay, National Center for Advancing Translational Sciences (NCATS)
